Source: PubChem (National Center for Advancing Translational Sciences (NCATS))
HCMV inh – qHTS Assay for inhibitors of the human cytomegalovirus (HCMV). HFF cells, HCMV-luciferase reporter, 72 h; hits give low values. activity change, negative = inhibition, % at 57.5 µM. 410,000 tested, 4.5% active. AID 1259415, 2018; in the data active = activity change below about -60%; inconclusive = no clear call, values can overlap the other calls; inactive = above about -39%
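Screen run at 2 compound doses on HFFs infected with reporter HCMV, MOI 1 PFU/cell. Luciferase activity from cell lysates at 72 h post infection gave inhibition relative to buffer-only and Salinomycin wells.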
Vaccinia Venus – qHTS for Stage-Specific Inhibitors of Vaccinia Orthopoxvirus: Venus Reporter Primary qHTS | Vaccinia virus Venus reporter expression, fluorescence | Potency, µM (doses to about 36.5 µM), most hits filed as inhibitors | 330,000 tested, 0.46% active; calls by dose curve; tested in A549 cells; note: nearly all actives have a fitted effect of over 30% in size
VACV mCherry inh – qHTS for Stage-Specific Inhibitors of Vaccinia Orthopoxvirus: mCherry Reporter Primary qHTS. Potency, µM (titrated, usually from 36.5 µM), actives largely listed as inhibitors. 310,000 tested, 0.63% active. Vaccinia virus mCherry reporter infection, fluorescence; calls by dose curve; tested in A549 cells; note: nearly all actives have a fitted effect of over 35% in size
FMDV inh – High Throughput Screening for Foot and Mouth Disease Virus Antivirals; FMDV antiviral cell-based qHTS; Potency, µM (highest dose often 57.9 µM), most hits filed as inhibitors; 410,000 tested, 1.2% active; calls by dose curve; tested in HEK293T cells; note: read-out not given here; nearly all actives have a fitted effect of over 45% in size
Giardia FBPA inh – qHTS Assay for Inhibitors of Fructose-1,6-bisphosphate Aldolase from Giardia Lamblia; A8B2U2; purified Giardia FBPA; Potency, µM (doses to about 59.6 µM), hits mostly inhibitors; 290,000 tested, 0.71% active; note: nearly all actives have a fitted effect of over 55% in size
Target sequence (A8B2U2 whole entry, looked up): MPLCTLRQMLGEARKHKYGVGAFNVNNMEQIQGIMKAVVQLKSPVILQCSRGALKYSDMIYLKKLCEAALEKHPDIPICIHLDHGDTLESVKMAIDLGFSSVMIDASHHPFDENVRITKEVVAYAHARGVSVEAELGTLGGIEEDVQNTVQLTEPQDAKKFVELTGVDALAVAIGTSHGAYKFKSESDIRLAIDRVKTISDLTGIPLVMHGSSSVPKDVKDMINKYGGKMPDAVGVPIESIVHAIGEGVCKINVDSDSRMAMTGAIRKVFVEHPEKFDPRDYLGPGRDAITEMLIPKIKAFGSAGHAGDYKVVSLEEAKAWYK
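Giardia FBPA (40 nM reagent) was preincubated 10 min at RT with compound (up to 57.5 uM final), then substrate plus GAPDH/TPI/NAD/arsenate coupling system with diaphorase/resazurin was added; resorufin fluorescence (525/598 nm) was read after 20 min.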
HCV inh – qHTS Assay for Inhibitors of Hepatitis C Virus (HCV); Huh7.5.1 HCVcc-Cre infection, luciferase reporter, 44 h; Potency, µM (doses to about 41.8 µM), hits mostly inhibitors; 340,000 tested, 3.4% active; AID 651820, 2012
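HCVcc-Cre virus at an moi near 0.5 was added right after compound to cells cultured 4 h from seeding (1,000 cells/well). Luciferase activity was determined 44 h later, 15 min after substrate addition at RT.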
Large screens that a line does not name were inactive. Most compounds without a hit are left out; they make up all but 7.5% or so of the library. Unless noted, calls come from the whole dose curve; as a rule, active = well fitted curve in the direction sought with a large enough effect; inconclusive = small, poorly fitted or top-dose-only effect, or another doubt; inactive = no such curve, though single readings can be large; an effect the other way counts as inactive or inconclusive.

COc1ccc(CCN2CCCC(CN(C)Cc3cccc(OC)c3)C2)cc1 (stereo not given)	HCV inh 7.94µM
Cc1ccc(OCCCC(=O)Nc2ccc(Cl)c(S(=O)(=O)N3CCOCC3)c2)cc1	FMDV inh inconclusive, HCV inh 7.1µM (no result: Vaccinia Venus, VACV mCherry inh, Giardia FBPA inh)
COCCCN(C(=O)C1CCC1)c1c(N)n(Cc2ccccc2)c(=O)[nH]c1=O	none (no result: Giardia FBPA inh)
Cc1ccc(CN(Cc2ccco2)C(=S)Nc2ccccc2C)cc1	HCMV inh inconclusive, HCV inh inconclusive
CCCCNC(=O)c1nc2ccccc2nc1-c1cccc(Br)c1	none (no result: Vaccinia Venus, VACV mCherry inh, FMDV inh, Giardia FBPA inh, HCV inh)
CC(=O)OCC(NC(=O)C(Cc1ccccc1)NC(=O)OC(C)(C)C)C1OC(n2cc(F)c(=O)[nH]c2=O)C(OC(C)=O)C1OC(C)=O (stereo not given)	none (no result: HCMV inh, Vaccinia Venus, VACV mCherry inh, FMDV inh, HCV inh)
CCCCCC(=O)N(c1ccc(OCC)cc1)S(=O)(=O)c1ccc2c(c1)n(C)c(=O)n2C	FMDV inh inconclusive (no result: Giardia FBPA inh, HCV inh)
COc1ccccc1C1CCN(Cc2cccc3ccccc23)CC1	FMDV inh inconclusive, HCV inh 7.9µM
CC(=O)Nc1c(Cl)cc2c(c1Cl)C(=O)c1ccccc1-2	HCV inh 11µM (no result: Giardia FBPA inh)
CCOC(=O)c1ccc(NC(=O)CSC2=NN3CCCC(=O)N=C3S2)cc1	HCV inh inconclusive (no result: Vaccinia Venus, VACV mCherry inh)
COc1ccc(C)cc1NC(=O)C(Sc1nnc(Nc2cc(C)ccc2OC)s1)c1ccccc1 (stereo not given)	HCMV inh inconclusive, VACV mCherry inh inconclusive, HCV inh 10µM
Cc1ccc(NC(=O)CCNC(=O)c2ccc(Cl)cc2)cc1C	none (no result: Vaccinia Venus, VACV mCherry inh)
CCOC(=O)c1ccc(NC(=S)N(CCCN2CCN(CC)CC2)Cc2ccco2)cc1	HCV inh inconclusive
Cc1c(NC(=O)CSCc2ccco2)c(=O)n(-c2ccccc2)n1C	none
CCCC(=O)NC(c1ccc(OC)cc1)c1c(O)ccc2ccccc12 (stereo not given)	VACV mCherry inh inconclusive, HCV inh inconclusive
CCC(=O)Oc1ccc(NC(=O)CSCc2ccccc2)cc1	HCMV inh -73 (no result: Vaccinia Venus, VACV mCherry inh)
CCOC(=O)c1c(C)[nH]c(C)c1C(=O)COc1ccc(NC(=O)c2ccco2)cc1	HCMV inh -64.4 (no result: Vaccinia Venus, VACV mCherry inh)
COC(=O)C1CCCCN1Cc1ccc2c(c1)CN(Cc1cn[nH]c1-c1ccc(F)cc1)CCO2 (stereo not given)	Vaccinia Venus inconclusive, VACV mCherry inh inconclusive (no result: HCMV inh, Giardia FBPA inh, HCV inh)
CC(=O)OC1C[C@H](O[C@@H]2C(O)C[C@H](O[C@@H]3C(O)C[C@@H](OC4CC[C@]5(C)C(CCC6C5CC(O)[C@@]5(C)C(C7=CC(=O)OC7)CC[C@@]65O)C4)OC3C)OC2C)O[C@H](C)[C@H]1O[C@H]1OC(CO)C(O)C(O)C1O (stereo not given in full)	none (no result: HCMV inh, Vaccinia Venus, VACV mCherry inh, FMDV inh, HCV inh)
Cc1cccc(Nc2ccccc2C(=O)O)c1C	HCMV inh -63
CN1Cc2sc(NC(=S)NC(=O)c3ccccc3)c(C#N)c2CC1(C)C	HCMV inh -76, FMDV inh inconclusive, HCV inh inconclusive
CCc1ccc(N(CC)C(=O)c2ccc3c(=O)n4c(nc3c2)CCCCC4)cc1	Vaccinia Venus inconclusive, VACV mCherry inh inconclusive, FMDV inh 40µM (no result: Giardia FBPA inh, HCV inh)
COCCn1c(CNC(=O)c2cc(OC)c(OC)c(OC)c2)nc2cccnc21	none (no result: Giardia FBPA inh, HCV inh)
CCN1CCc2c(OCC(=O)N3N=C(c4cccs4)CC3c3ccc(F)cc3)cccc2C1=O (stereo not given)	Vaccinia Venus inconclusive, VACV mCherry inh inconclusive, HCV inh 10µM
CCc1ccc(-c2nc(C(N)=O)c3[nH]c(=O)n(-c4ccccc4OC)c3n2)cc1	HCMV inh -98.3, Vaccinia Venus inconclusive, FMDV inh inconclusive, HCV inh inconclusive
CN1/C(=C\C(=O)Nc2ccc(Cl)cc2)C(C)(C)c2ccccc21	HCMV inh inconclusive
O=S(=O)(Nc1ccc2nc(C(F)(F)F)[nH]c2c1)c1ccccc1	HCMV inh inconclusive, HCV inh inconclusive (no result: FMDV inh)
O=C(Cc1ccc(Cl)cc1)NC1CC1	none
COc1ccc(C(C)=O)cc1COC(=O)c1ccc2c(c1)OCCO2	HCV inh 11.2µM (no result: Vaccinia Venus, VACV mCherry inh, Giardia FBPA inh)
O=c1c(CN2CCN(c3cccc(Cl)c3)CC2)coc2c(Cl)cc(Cl)cc12	none (no result: Vaccinia Venus, VACV mCherry inh)
O=C(NCC1CCCO1)C(=O)c1c[nH]c2ccccc12 (stereo not given)	none (no result: Vaccinia Venus, VACV mCherry inh)
Cc1ccc(-c2noc(C3CCCN(S(=O)(=O)c4ccc5ccccc5c4)C3)n2)o1 (stereo not given)	HCMV inh inconclusive (no result: FMDV inh)
